Only a selection was taken, and hits are over-represented in it overall.
Tg IFNy HTS = T. gondii growth inhibition under IFN-gamma; Toxoplasma gondii growth in IFN-gamma-treated host cells; hits give low values; activity change, negative = inhibition, % (test concentration not listed); 3.8% of 69,000 active; in the data active means activity change below about -70%, passing the limit was not always enough;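 further: host cells are HeLa cells infected with Toxoplasma gondii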
Numbers stand for hits; i = inactive; ! = not confirmed by another sample.

SMILES	Tg IFNy HTS
Cc1oc(-c2ccccc2)nc1CN1C(=O)CSc2ccc(S(=O)(=O)N3CCOCC3)cc21	i
CCC(C)NS(=O)(=O)c1ccc2[nH]c(=O)ccc2c1 (centres undefined)	i
c1ccc(C2c3[nH]c4ccccc4c3CCN2Cc2cn[nH]c2C2CCCCC2)nc1 (centres undefined)	i
O=C(C[C@H]1NCCC[C@@H]1O)Cn1cnc2cc(Br)c(Cl)cc2c1=O	-79.6
CCSc1ccc2c(c1)N(CCCN1CCN(C)CC1)c1ccccc1S2	-78.0
CCCCCCCCCCCC1C(=O)C(=O)CC(=O)C1=O	-82!
COC(=O)[C@H]1[C@H]2C[C@@H]3c4[nH]c5ccccc5c4CCN3C[C@H]2C[C@@H](OC(=O)c2cc(OC)c(OC)c(OC)c2)[C@@H]1OC	i
CN(C)C=C1C(c2ccccc2)=C(c2ccccc2)C(c2ccccc2)=C1c1ccccc1	i
Cc1c(C(=O)N2CCCC(O)(CN(C)C)C2)n(C)c2c(C)cccc12 (centres undefined)	i
CCC(C(=O)NCCN1CCCC1)n1c2ccccc2c2cnn(C)c(=O)c21 (centres undefined)	i
c1ccc2sc(Cn3cnnc3)nc2c1	i
Cc1cc(Nc2cc(C(F)(F)F)nc3c(Cl)cccc23)on1	-80
Cc1ccc(C(NC(=O)c2cc(CN3CCOCC3)c(C)o2)c2ccncc2)cc1C (centres undefined)	i
O=C(NCCN1CCCCCC1)c1nc(-c2ccc(Cl)cc2)n2c1CCCCC2	i
COc1ccc(-n2ncc(NC(=O)Nc3ccc(OC(F)(F)F)cc3)c2C)cc1	i
CCC(NC(=O)CC(=O)Nc1ccc(C)c(Cl)c1)c1nc(C)no1 (centres undefined)	i
CCC(C(=O)N1CCC2(CC1)Nc1ccc(C)c(C)c1-n1cccc12)c1ccccc1 (centres undefined)	i
COc1cc2c(cc1CN1CCC(NC(C)=O)(c3ccc(F)cc3)CC1)CCC2	i
CN(c1ccccc1)c1ccc2ccc(C(=O)Cc3ccccn3)cn12	i
CCc1[nH]c2ccc(CNc3cc(COC)ncn3)cc2c1C	-78
CCN1c2ccc(Cl)cc2C(=O)NC12CCN(C(=O)NCc1ccccc1)CC2	i
CCN(CC)CCNc1ccc(CO)c2sc3ccccc3c(=O)c12	-97.0!
CCC(=O)Nc1ccc(-c2ccc(OC)nc2)c(C)n1	i
O=S(=O)(N1CCCCCC1)N1CCCCC1c1ccccn1 (centres undefined)	i
C[C@@H]1CN([C@@H](C)CO)C(=O)c2c(c3ccccc3n2C)-c2ccccc2CO[C@@H]1CN(C)S(=O)(=O)c1ccc([N+](=O)[O-])cc1	i
SMILES	Tg IFNy HTS
COc1cccc(S(=O)(=O)N(C)C[C@@H]2OCc3ccccc3-c3c(n(C)c4ccccc34)C(=O)N([C@H](C)CO)C[C@@H]2C)c1	i
O=C(CCO)N1CC[C@H]2[C@H]1CC(=O)N2c1ccsc1	i
Cc1ccc(C2c3[nH]c4ccccc4c3CCN2C(=O)c2ccccc2)cc1 (centres undefined)	i
COc1ccc2c(c1)CC(NCCOc1ccccc1F)CC2 (centres undefined)	i
CN(C)S(=O)(=O)c1ccc2c(c1)CCN2Cc1ccnc(N2CCOCC2)n1	i
CCc1ccc(N(C(=O)c2ccc(NC(C)=O)cc2)C2(C(=O)NCc3ccccc3)CCN(C(C)=O)CC2)cc1	i
Cc1ncc(C)c(N2CCC(CO)(Cc3cccc(C(F)(F)F)c3)CC2)n1	i
O=C(Cn1ncc2c(N3CCCC3)ncnc21)Nc1cccc(Cl)c1	i
O=C(c1ccco1)N(Cc1nc(-c2ccc(Cl)cc2)no1)C1CCCCC1	i
Cc1cc(C)c(NC(=O)c2nnn(Cc3nc(-c4ccccc4)oc3C)c2C)c(C)c1	-77.2
O=C(c1cc2cccnc2n(Cc2ccc(F)cc2)c1=O)N1CCN(c2ccccc2Cl)CC1	-84.4
Cc1ccc(Sc2cccc3nc(N)nc(N)c23)cc1	-108.1
CCCNC(=O)c1c(O)c2cccnc2n(-c2ccc(OC)cc2)c1=O	i
COC(=O)CC1(C(=O)OC)Oc2ccc(Cl)cc2C(=O)N1c1ccc(F)cc1F (centres undefined)	-70.5
N#Cc1cc(Br)c(OCc2c(F)cccc2Cl)c(Br)c1	-78
COCCN1CC2(CCN(Cc3cnn(C)c3)CC2)c2ccccc21	i
c1csc(CN2CCOC3(CCN(Cc4ccoc4)CC3)C2)n1	i
CCc1ccccc1NC(=O)c1c(O)c2cccnc2n(-c2ccc(F)cc2)c1=O	-79.5
NC(=O)c1cnn(-c2ccc(F)cc2)c1N	i
Fc1cnc(N2CCC3(COCc4cnc(N5CCOCC5)nc43)C2)nc1 (centres undefined)	i
O=C1CCCN1CCCNc1nc(-c2ccncc2)nc2c1CCNC2	i
CC1Oc2ccccc2N(CC(=O)N2C3CCC2CC2(C3)NC(=O)c3ccccc3N2)C1=O (centres undefined)	i
COc1ccc(C[C@H](NC(=O)[C@H](C)NC(=O)CN2CCOCC2)C(=O)N[C@@H](Cc2ccccc2)C(=O)[C@]2(C)CO2)cc1	-74
Cc1nc(-c2ccccc2)sc1CCNC(=O)c1ccccc1	i
CCOC(=O)c1nc(NCc2ccc(C)cc2)c2ccccc2n1	i
SMILES	Tg IFNy HTS
N#Cc1c2c(c(Nc3ccc(Br)cc3)n3c1nc1ccccc13)CCC2	i
O=C(Nc1c(C(=O)NCc2cccnc2)[nH]c2ccccc12)c1ccc(Cl)cc1	i
CCn1ncnc1CN1CCC(O)(c2ccc3nc(C)ccc3c2)CC1	i
COCCNC(=O)C[C@@H]1COC[C@H]2CN(C(=O)COC)C[C@H]12	i
O=C1NC[C@H](COc2ccccn2)[C@]12CCN(Cc1ccccn1)C2	i
CC(C)Nc1ccnc(N2CCC(n3cc(-c4ccsc4)nn3)CC2)n1	i
CN(C)C(=O)[C@]12CCO[C@@H]1CCN(c1ncc(F)cn1)C2	i
COc1ccc(CN2CCC(c3cc4ncccc4cn3)CC2)cc1OC	i
O=C(Nc1ccc(-c2nc(-c3ccccc3)co2)cc1)Nc1ccccc1Cl	i
Cc1cccc(NC(=O)c2cc(-c3cnc(N4CCOCC4)nc3)cn2CC2CC2)c1	-79.7
COc1ccc(-c2nc3c(s2)CN(C(=O)Nc2ccc(C)c(C)c2)CC3)cc1OC	-82.8
Cc1cccc(CN2CCOCC3(CCN(c4ccccn4)C3)C2)n1 (centres undefined)	i
C[C@]12CC[C@H](O)CC1=CCC1C2CC[C@]2(C)C(n3cnc4ccccc43)=CCC12 (some centres undefined)	i
COc1ccc2c(c1)NC1(CCN(C(=O)Nc3ccc4c(c3)OCO4)CC1)c1cccn1-2	i
CC12CC3CC(C)(C1)CC(OCCN)(C3)C2	i
CCCC(C)c1nnc(NC(=O)CCOCC)s1 (centres undefined)	i
CC1=NOC(C(=O)Nc2ccc(NC(=O)c3coc(C)c3)cc2)C1 (centres undefined)	i
COc1ccc(NC(=O)Cn2ncc3c(N4CCC(C)CC4)ncnc32)cc1OC	i
COc1ccccc1OCC(=O)n1nc(N)c2c(C(F)(F)F)cc(C)nc21	i
CC1Cc2ccccc2N1S(=O)(=O)c1cc2c3c(c1)CCC(=O)N3CCC2 (centres undefined)	i
Cn1cnnc1Sc1c([N+](=O)[O-])ncn1C	i
COc1cccc(C2CC(c3ccccc3O)=NC3(CCNCC3)N2)c1O (centres undefined)	i
COc1ccc2c(c1)NC1(CCN(C(=O)Nc3ccc(Br)cc3F)CC1)c1cccn1-2	i
Cc1ccc(C(=O)Nc2ccc3c(c2)CCC(=O)N3CC(C)C)c(C)c1	i
CCOC(=O)C1CN(S(=O)(=O)c2ccc(C)cc2)c2ccccc2O1 (centres undefined)	i
SMILES	Tg IFNy HTS
O=C(Nc1ccc(N2CCOCC2)c(F)c1)c1ccnc(N2CCOCC2)c1	i
Cc1nc(-c2ccc(F)cc2)sc1CCNC(=O)c1ccc(C(F)(F)F)cc1	i
Cc1ccc(-c2nc(C)c(CCNC(=O)C(=O)Nc3ccccc3[N+](=O)[O-])s2)cc1	i
CN(c1ncccn1)C1COC2(CCN(C(=O)c3ccc[nH]3)C2)C1 (centres undefined)	i
O=C(Cn1ncc2ccccc21)N1CC(=O)N(C2CCCCC2)CC(OCc2cccnc2)C1 (centres undefined)	i
CS(=O)(=O)N1CC(C(=O)Nc2nc(-c3ccccn3)cs2)Oc2ccccc21 (centres undefined)	-101.3
CCc1nc(OCC(=O)Nc2ccc(OC)cc2)c2ccccc2n1	i
COc1ccc(OC)c(NC(=O)c2nc(Nc3ccc(C)cc3)c3ccccc3n2)c1	i
CCOC(=O)C1CCCN(C(=O)c2ccc(-c3nc(CN4CCc5ccccc54)c(C)o3)cc2)C1 (centres undefined)	i

Compound activity deposited in PubChem BioAssay by Broad Institute.
